Screens: PubChem BioAssay, National Center for Advancing Translational Sciences (NCATS)
Compounds with a hit are over-represented: about 10% of the library has one in this group of screens.
BAZ2B inh = qHTS Assay for Inhibitors of BAZ2B; Bromodomain adjacent to zinc finger domain protein 2B (Homo sapiens), Q9UIF8; AlphaScreen BAZ2B-H3K14Ac peptide displacement; Potency, µM (highest dose often 114 µM), usual class: inhibitors; hit rate 4.4% among 360,000; further: nearly all actives have a fitted effect of over 60% in size
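Multi-concentration screen (max 110 uM) measuring displacement of acetylated histone H3 peptide from BAZ2B by AlphaScreen, using 50 nM protein, 50 nM peptide and 10 ug/mL streptavidin donor plus Ni-chelate acceptor beads.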
G9a inh = qHTS Assay for Inhibitors of Histone Lysine Methyltransferase G9a | Histone-lysine N-methyltransferase EHMT2 (Homo sapiens), Q96KQ7 | G9a H3K9 monomethylation, AlphaScreen, 2 h | Potency, µM (top dose mostly 102 µM), usual class: inhibitors | hit rate 8.8% among 350,000 | AID 504332, 2011; further: nearly all actives have a fitted effect of over 75% in size
Target sequence (Q96KQ7 913-1193 limits assumed): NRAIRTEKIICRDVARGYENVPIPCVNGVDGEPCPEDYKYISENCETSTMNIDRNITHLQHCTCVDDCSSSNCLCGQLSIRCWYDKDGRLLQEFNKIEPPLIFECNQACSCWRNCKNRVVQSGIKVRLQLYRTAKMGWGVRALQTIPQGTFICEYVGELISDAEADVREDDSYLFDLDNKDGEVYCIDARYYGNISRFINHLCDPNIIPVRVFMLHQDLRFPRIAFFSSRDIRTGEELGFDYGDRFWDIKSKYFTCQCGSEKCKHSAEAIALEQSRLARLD
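Step 1: enzyme (final 20 nM) with compound, 15 min RT. Step 2: substrate peptide 500 nM and SAM 20 uM, 2 h RT. Step 3: anti-H3K9me1 antibody and AlphaScreen beads, 10 min, then plate read.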
JMJD2A Tudor inh = qHTS Assay for Inhibitors of JMJD2A-Tudor Domain | Lysine-specific demethylase 4A (Homo sapiens), O75164 | AlphaScreen JMJD2A-Tudor / H3K4me3 peptide binding | Potency, µM (series often up to 114 µM), actives largely listed as inhibitors | hit rate 4.4% among 390,000 | AID 504339, 2011; further: nearly all actives have a fitted effect of over 50% in size
GLS inh = qHTS for Inhibitors of Glutaminase (GLS) | Glutaminase kidney isoform, mitochondrial (Homo sapiens), O94925 | GLS enzymatic activity, qHTS titration | Potency, µM (series often up to 45.5 µM), usual class: inhibitors | hit rate 0.21% among 410,000 | AID 624170, 2012
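Coupled fluorescence readout: glutamate oxidase/HRP/Amplex Red detect glutamate formed by hKGA from L-glutamine (1 mM solution added). Buffer 45 mM KH2PO4 pH 8.2, 0.02% Tween-20; reads at t0 and 30 min RT.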
HP1b binding inh = HTS for Inhibitors of HP1-beta Chromodomain Interactions with Methylated Histone Tails | Chromobox protein homolog 1 (Homo sapiens), P83916 | AlphaScreen HP1-beta / biotin-H3K9me3 peptide binding | Potency, µM (series often up to 114 µM), hits mostly inhibitors | hit rate 0.56% among 390,000 | AID 540317, 2011; further: nearly all actives have a fitted effect of over 70% in size
Target sequence (P83916 whole entry, looked up): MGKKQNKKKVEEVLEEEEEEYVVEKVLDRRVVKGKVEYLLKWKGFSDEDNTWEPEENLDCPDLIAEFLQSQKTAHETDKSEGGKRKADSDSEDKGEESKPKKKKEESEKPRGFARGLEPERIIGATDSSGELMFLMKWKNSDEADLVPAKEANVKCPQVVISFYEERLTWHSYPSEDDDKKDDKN
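HP1-beta protein (50 nM final) preincubated 30 min at room temperature with biotinylated H3(1-18)K9me3 peptide (50 nM) in PBS pH 7.4, 0.01% Tween-20, then compound added for 30 min. AlphaScreen streptavidin donor/nickel chelate acceptor beads (10 ug/mL final), 30 min dark, luminescence read.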
A number is an active result; . = inactive; ? = inconclusive; / = no result given; ! = not confirmed by another sample; [ ] = dose if it differs, or a comment. The call rests on the fitted dose curve; in most records, active means well fitted curve in the direction sought with a large enough effect; inconclusive means small, poorly fitted or top-dose-only effect, or another doubt; inactive means no such curve, though single readings can be large; an effect the other way counts as inactive or inconclusive.

SMILES	BAZ2B inh	G9a inh	JMJD2A Tudor inh	GLS inh	HP1b binding inh
O=C(c1ccccc1)c1ccc(-n2cnnc2)c([N+](=O)[O-])c1	.	.	.	.	.
COc1ccc(C(C[N+](=O)[O-])c2c(C)cc3ccccn23)c(OC)c1 (configuration not stated)	.	40µM	.	?	.
COc1ccc(O)c(-c2nc3ccccc3c(=O)n2Cc2ccccc2)c1	/	/	79µM	/	/
O=C(OCC#CCSc1nnc(-c2cccc3ccccc23)o1)c1ccco1	79.4µM!	.[0.501 µM]	.	.	.
CCCCCCCCC(=O)N/N=C(\C)c1cccnc1	.	10µM	89µM	.	.
O=C(NCC1CCCO1)C(=O)N/N=C/c1cc(Cl)ccc1O (configuration not stated)	?	.	40µM	.	.
CS/C(=C\[N+](=O)[O-])Nc1ccc(Cl)cc1	.	11.2µM	.	.	.
CCOC(=O)Cc1csc(SCC(=O)Nc2nccs2)n1	.	50.1µM	.	.	.
Cc1sc2nc(C3CC3)nc(SCC(=O)NCc3ccco3)c2c1C	.	50µM	.	.	.
O=C(Nc1c2c(nn1-c1ccc(F)cc1)CS(=O)C2)c1ccc2c(c1)OCO2 (configuration not stated)	.	/	89µM	.	.
CCOC(=O)/C(C#N)=C\c1ccc(CC)s1	.	/	.[11.4 µM]	.	.
CC1CCCN(CCOCCSc2ccccc2)C1 (configuration not stated)	.	10µM	2.5µM	.	?
CN(C)CCCNc1c2c(nc3ccccc13)CCC2	.	40µM	.	.	.
O=C(O)c1ncc(Cl)c(Cl)c1Cl	.	50µM	50µM!	.	.
CC(=O)NN1C(=O)/C(=C/c2ccc(C(C)C)cc2)SC1=S	45µM	.	.	.	?
CCOCCCn1c(=S)[nH]c2cc(C(=O)N3CCC(C(N)=O)CC3)ccc2c1=O	?	35µM	8.9µM	.	.
CCN(Cc1cc(=O)[nH]c2ccccc12)C(=O)c1ccc(C)cc1	.	.	.	.	.
CC(C)N(C(=O)COC(=O)[C@@H]1CC(O)CN1S(=O)(=O)c1ccccc1[N+](=O)[O-])C(C)C (some centres not stated)	.	.	.	.	.
O=C(O)COc1ccc(-c2nccc(-c3ccccn3)n2)cc1	79µM	?	.[11.4 µM]	.	?
COc1ccccc1C(=O)Nc1ccc(S(=O)(=O)Nc2nccs2)cc1	.	?	.	.	.
CCOC(=O)C[C@H]1c2ccc(C(F)(F)F)cc2S(=O)(=O)N1Cc1ccccc1	/	/	.	.	.
COc1ccc(NC(=S)NC(=NS(=O)(=O)c2ccc(Cl)cc2)c2ccccc2)cc1	/	/	.	.	?
COc1ccc(-c2ccc3c(c2)S(=O)(=O)c2cccc(C(=O)NC[C@@H]4CCCO4)c2C3=O)cc1OC	?	.[2.33 µM]	40µM	.	.
COc1ccc(C2C(C#N)=C(N)Oc3c2c(-c2ccccc2)nn3-c2ccccc2)c(OC)c1OC (configuration not stated)	25µM	50µM	?	.	?
Cc1cccc(NC(=O)CN2C(=O)/C(=C3\SC(=S)N(CC4CCCO4)C3=O)c3ccccc32)c1 (configuration not stated)	.	.	.	.	.
SMILES	BAZ2B inh	G9a inh	JMJD2A Tudor inh	GLS inh	HP1b binding inh
Cc1cccc(C(=O)NCCC(=O)Nc2nc(C)c(Cc3ccc4c(c3)OCO4)s2)c1	.	.	.	.	.
NC(=O)CC[C@@H]1NC(=O)C(Cc2ccc(O)cc2)NC(=O)c2cc([N+](=O)[O-])cc(F)c2NCCC[C@@H](C(N)=O)NC1=O (some centres not stated)	?	50µM	/	/	/
Cc1c(CN(C)C)c2c(n1C)C(=O)c1ccc(Br)cc1-2	?	?	?	.	.
S=c1[nH]nc(-c2ccc3ccccc3n2)n1-c1cc(Cl)cc(Cl)c1	.	?	.	.	.
N#C/C(=C/c1ccncc1)c1nc2ccccc2s1	?	.	.	.	.
O=C(c1cccs1)N1CCCN(c2ncnc3scc(-c4ccccc4)c23)CC1	.	?	.	.	.
CCC(C)NCCOc1cccc(Br)c1 (configuration not stated)	.	8.9µM	4.5µM	.	?
COc1ccc(N2CCN(C(=O)c3cn(CC4CCCCC4)nn3)CC2)cc1	?	35.5µM	?	.	.
C=CCN(Cc1nc(-c2ccc(OC)cc2)no1)C(=O)c1ccc2c(c1)OCO2	.	.	.	.	.
